The results in this text go back to PubChem BioAssay (Tox21).

Experiment [1] has as its target Progesterone receptor (Homo sapiens) (UniProt P06401). Put plainly: qHTS assay to identify small molecule agonists of the progesterone receptor (PR) signaling pathway (AID 1346784; calls by dose curve; also: nearly all actives have a fitted effect of over 30% in size). In short, it runs like this:
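PR-UAS-bla HEK 293T cells (beta-lactamase reporter under UAS) in 2% charcoal-stripped FBS, dosed with 23 nL compound after 6 hr, incubated 16hr at 37C. LiveBLAzer B/G FRET substrate added, fluorescence read after 2 hours.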

For experiment [2] the target is unchanged. The experiment can be described thus: qHTS assay to identify small molecule antagonists of the progesterone receptor (PR) signaling pathway (AID 1346795; active = well fitted inhibition curve with a large enough effect in the signal ratio in the repeat runs, not every such curve was filed as active; the % refers to the signal ratio). In short, it runs like this:
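PR-UAS-bla HEK293T cells with beta-lactamase reporter under UAS control, in 2% charcoal-stripped FBS, treated with compounds plus 1 nM promegestone (R5020, final) for 16 hr at 37C. Read-out: FRET beta-lactamase substrate fluorescence after 2 hr at room temperature.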
Background: qHTS replaces the single test concentration by a dilution series.

Experiment [3] is described as follows: qHTS assay to identify small molecule antagonists of the progesterone receptor (PR) signaling pathway - cell viability counter screen (AID 1346798). Also: series mostly up to about 92 µM; nearly all actives have a fitted effect of over 50% in size. An outline of the steps: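 PR-UAS-bla HEK293T cells, 3,000/well in 2% charcoal-stripped FBS medium, dosed with compounds plus R5020 agonist and incubated 16 h at 37C. Viability then measured in the same wells by CellTiter-Glo luminescence after 30 min at RT.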

Experiment [4] in a line: qHTS assay to identify small molecule agonists of the progesterone receptor (PR) signaling pathway - cell viability counter screen (AID 1346799; calls by dose curve; also: nearly all actives have a fitted effect of over 45% in size). An outline of the steps: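 Counter screen in the PR-UAS-bla HEK293T wells (2% charcoal-stripped FBS, 16 h compound exposure at 37 C) after the bla read. CellTiter-Glo added, 30 min at room temperature, luminescence read as cell viability.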

Experiment [5] is described as follows: qHTS assay to identify small molecule antagonists of the TGF-beta/Smad signaling pathway - cell viability counter screen (AID 1346824). Also: nearly all actives have a fitted effect of over 50% in size. An outline of the steps:
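SBE-bla HEK 293T cells were plated overnight at 37 C, then given compounds in DMSO plus TGF-beta1 (added as 0.25 ng/mL solution) for 5 hr. After the bla read, CellTiter-Glo was added to the same wells and luminescence read after 30 min at room temperature.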

Experiment [6] is described as follows: qHTS assay to identify small molecule agonists of the TGF-beta/Smad signaling pathway - cell viability counter screen (AID 1346829). Also: top concentration of the series differs between compounds; nearly all actives have a fitted effect of over 45% in size. An outline of the steps: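 HEK 293T SBE-bla line, 5 hr compound exposure at 37 C, multiplexed CellTiter-Glo viability read by luminescence.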
A short description of experiment [7]: qHTS assay to identify small molecule agonists of the TGF-beta/Smad signaling pathway (AID 1346859; active = well fitted activation curve with a large enough effect in the signal ratio in the repeat runs, not every such curve was filed as active; the % refers to the signal ratio; also: series mostly up to about 77 µM). In short, it runs like this:
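SBE-bla HEK293T cells plated overnight, then compound exposure for 5 h at 37 C. Beta-lactamase reporter read with LiveBLAzer B/G FRET substrate after 2 h at room temperature, fluorescence at 405 nm excitation, 460/530 nm emission.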

Experiment [8] deals with Thyrotropin-releasing hormone receptor (Homo sapiens) (UniProt P34981). Put plainly: qHTS assay to identify small molecule antagonists of the thyrotropin-releasing hormone receptor (TRHR) signaling pathway (AID 1346877; active = well fitted inhibition curve with a large enough effect in the repeat runs, not every such curve was filed as active; also: series mostly up to about 51 µM). In short, it runs like this: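 Kinetic fluorescence (3 min, 1 s resolution) following stimulation with TRH at 1 nM final; HEK293 cells bearing human TRHR; 5 min compound preincubation at RT; concentration-response over 15 points, triplicates.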
Sequence of Thyrotropin-releasing hormone receptor (Homo sapiens) (P34981 whole entry, looked up): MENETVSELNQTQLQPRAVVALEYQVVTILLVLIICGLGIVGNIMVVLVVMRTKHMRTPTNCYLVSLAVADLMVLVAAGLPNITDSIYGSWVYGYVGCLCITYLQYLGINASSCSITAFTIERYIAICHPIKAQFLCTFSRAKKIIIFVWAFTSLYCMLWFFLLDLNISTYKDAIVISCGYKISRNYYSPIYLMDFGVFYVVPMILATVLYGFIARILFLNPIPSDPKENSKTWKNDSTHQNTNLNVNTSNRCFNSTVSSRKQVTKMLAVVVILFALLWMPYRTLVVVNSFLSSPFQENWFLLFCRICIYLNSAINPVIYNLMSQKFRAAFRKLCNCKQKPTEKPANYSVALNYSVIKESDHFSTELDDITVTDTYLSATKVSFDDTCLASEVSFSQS

For experiment [9] the target is unchanged. Put plainly: qHTS assay to identify small molecule agonists of the thyrotropin-releasing hormone receptor (TRHR) signaling pathway (AID 1346891; calls by dose curve; also: series mostly up to about 58 µM). An outline of the steps:
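HEK293 cells expressing TRHR plated 18 h at 37 C/5% CO2, calcium dye-loaded 2 h at 37 C, then compound added (agonist mode); kinetic calcium fluorescence read 3 min at 1 s intervals; 15 concentrations in triplicate.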

A short description of experiment [10]: Human pregnane X receptor (PXR) small molecule agonists, qHTS cell viability counter screen (AID 1346977). Also: nearly all actives have a fitted effect of over 50% in size. An outline of the steps: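 PXR-Luc HepG2 cells (2,000/well, 5% charcoal-stripped FBS) preincubated 5 hr, then exposed to compounds 24 hr at 37 C. Viability read in the same wells by CellTiter-Fluor fluorescence, reagent added at 23 hr, 1 hr incubation.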

The nature of experiment [11]: Caspase-3/7 induction in HepG2 cells by small molecules, qHTS assay (AID 1346978). Also: nearly all actives have a fitted effect of over 15% in size. An outline of the steps: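 Wild-type HepG2 cells (2,000/well) were settled 5 h at 37 C, 5% CO2, then exposed to compounds in DMSO for 17 h. Caspase-3/7 activity was read by luminescence 30 min after adding Caspase-Glo 3/7 reagent at room temperature.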
Experiment [12] in a line: Caspase-3/7 induction in CHO-K1 cells by small molecules, qHTS cell viability counter screen (AID 1346979). Also: nearly all actives have a fitted effect of over 35% in size. An outline of the steps:
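Wild-type CHO-K1 cells (1,500/well) treated with compound after 5 h plating; after 16 h at 37C, viability read as CellTiter-Fluor fluorescence following 1 h reagent incubation, in the same wells as the caspase read.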

Experiment [13] is described as follows: Caspase-3/7 induction in CHO-K1 cells by small molecules, qHTS assay (AID 1346980). Also: nearly all actives have a fitted effect of over 15% in size. An outline of the steps:
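Wild-type cells were seeded at 1,500 per well and settled 5 hr at 37 C, 5% CO2, then exposed to DMSO-dissolved compounds for 17 hr. Caspase-Glo 3/7 reagent was added, and luminescence was read after 30min at room temperature.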

The target of experiment [14] is Nuclear receptor subfamily 1 group I member 2 (Homo sapiens) (UniProt O75469). The experiment can be described thus: Human pregnane X receptor (PXR) small molecule agonists, qHTS assay (AID 1346982). Also: nearly all actives have a fitted effect of over 35% in size. Also: potency is read from the fitted curve at half-maximal effect. In short, it runs like this: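 Reporter HepG2 cells expressing PXR-Luc are cultured in charcoal-stripped FBS (5%), treated with compounds for 24 hr at 37 C, and assayed by ONE-Glo luminescence after 30 min at room temperature.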
Sequence of Nuclear receptor subfamily 1 group I member 2 (Homo sapiens) (O75469 whole entry, looked up): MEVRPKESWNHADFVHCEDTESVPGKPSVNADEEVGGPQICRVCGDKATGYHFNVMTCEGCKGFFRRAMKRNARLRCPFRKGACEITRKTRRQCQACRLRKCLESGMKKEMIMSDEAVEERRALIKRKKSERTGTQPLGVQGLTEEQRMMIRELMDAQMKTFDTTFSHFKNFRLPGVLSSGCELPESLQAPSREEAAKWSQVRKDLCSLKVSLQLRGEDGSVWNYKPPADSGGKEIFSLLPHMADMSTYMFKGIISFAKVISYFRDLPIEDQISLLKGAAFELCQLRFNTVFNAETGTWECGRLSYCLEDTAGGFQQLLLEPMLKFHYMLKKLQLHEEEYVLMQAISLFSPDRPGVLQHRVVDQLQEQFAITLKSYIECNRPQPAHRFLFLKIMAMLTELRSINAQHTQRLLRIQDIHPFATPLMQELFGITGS

Experiment [15] has as its target Nuclear receptor subfamily 1 group I member 2 (Rattus norvegicus) (UniProt Q9R1A7). The experiment can be described thus: Rat pregnane X receptor (rPXR) activation by small molecules, qHTS assay (AID 1346983). Also: nearly all actives have a fitted effect of over 20% in size. As to conditions: rPXR luciferase reporter cells, One-Glo luminescence, 24 h; active compounds read high. In short, it runs like this:
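Cell-based rPXR luciferase reporter assay, 2,000 cells per well, rested 5hr at 37 C before compound addition in DMSO, then 24 hr at 37 C. One-Glo reagent was added and luminescence read after 30 min at room temperature.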

Experiment [16] addresses Nuclear receptor subfamily 1 group I member 2 (Homo sapiens) (UniProt O75469). The experiment can be described thus: CYP3A4 induction through human pregnane X receptor (PXR) by small molecules, qHTS assay (AID 1346984). Also: nearly all actives have a fitted effect of over 40% in size. An outline of the steps:
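Induction measured in HepG2-based DPX-2 cells co-expressing human PXR and a CYP3A4 promoter-driven luciferase. After a 24-hour compound exposure, cells received CYP3A4 luciferin substrate at 3uM final for 3 hours, and light output was then recorded.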

Experiment [17] shares this target. Put plainly: Human pregnane X receptor (PXR) activation by small molecules, qHTS assay (AID 1346985). Also: nearly all actives have a fitted effect of over 40% in size. An outline of the steps:
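DPX-2 cells (HepG2 co-transfected with a PXR response element and a CYP3A4-promoter luciferase construct) were seeded at 2,000 per well, rested 5 hr at 37C, then exposed to DMSO-dissolved compounds for 24 hr. Activation was read as luciferase luminescence.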

Experiment [18] deals with Cytochrome P450 2C19 (Homo sapiens) (UniProt P33261). Put plainly: Cytochrome P450 Family 2 Subfamily C Member 19 (CYP2C19) small molecule antagonists: luciferase reporter qHTS assay (AID 1671197). Also: nearly all actives have a fitted effect of over 65% in size. Also: potency is read from the fitted curve at half-maximal effect. An outline of the steps: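 First, compounds are pinned into enzyme-substrate mix and held 10 min at room temperature. Second, NADPH regeneration solution is added and plates incubate 1 h at 37C. Third, detection reagent is added and luminescence read after 20 min.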
Sequence of Cytochrome P450 2C19 (Homo sapiens) (P33261 whole entry, looked up): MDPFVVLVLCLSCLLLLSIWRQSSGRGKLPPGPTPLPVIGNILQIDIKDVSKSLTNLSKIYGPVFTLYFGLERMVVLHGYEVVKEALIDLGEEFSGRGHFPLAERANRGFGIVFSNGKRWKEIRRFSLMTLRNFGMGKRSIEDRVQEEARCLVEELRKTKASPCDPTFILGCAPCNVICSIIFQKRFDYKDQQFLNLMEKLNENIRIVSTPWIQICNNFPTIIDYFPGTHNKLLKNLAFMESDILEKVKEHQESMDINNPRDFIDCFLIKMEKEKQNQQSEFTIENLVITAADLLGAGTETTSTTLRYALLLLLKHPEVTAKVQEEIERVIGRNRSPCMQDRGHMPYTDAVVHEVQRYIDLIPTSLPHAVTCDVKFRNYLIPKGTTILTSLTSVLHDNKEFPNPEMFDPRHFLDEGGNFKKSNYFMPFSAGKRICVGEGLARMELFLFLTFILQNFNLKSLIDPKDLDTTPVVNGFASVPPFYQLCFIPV
On the technique in general: A reporter such as luciferase makes a cellular process visible.

Experiment [19] can be described thus: Caspase-3/7 induction in HepG2 cells by small molecules, qHTS cell viability counter screen (AID 1346981). Also: series mostly up to about 92 µM; nearly all actives have a fitted effect of over 30% in size. In short, it runs like this:
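In this quantitative HTS counter screen, compounds delivered in DMSO were left on unmodified HepG2 cells for 16 hr at 37 C. Viability was then determined fluorometrically with CellTiter-Fluor, in parallel with caspase-3/7 induction in the same wells.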

The target of experiment [20] is Cytochrome P450 2D6 (Homo sapiens) (UniProt P10635). The experiment can be described thus: Cytochrome P450 Family 2 Subfamily D Member 6 (CYP2D6) small molecule antagonists: luciferase reporter qHTS assay (AID 1671196). Also: nearly all actives have a fitted effect of over 50% in size. Also: potency is read from the fitted curve at half-maximal effect. An outline of the steps: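 Test chemicals meet CYP2D6 plus proluciferin substrate (10 min, RT); NADPH regenerating solution then drives turnover for 1 h. Detection reagent halts the reaction; luminescence measured after 20 min.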
Sequence of Cytochrome P450 2D6 (Homo sapiens) (P10635 whole entry, looked up): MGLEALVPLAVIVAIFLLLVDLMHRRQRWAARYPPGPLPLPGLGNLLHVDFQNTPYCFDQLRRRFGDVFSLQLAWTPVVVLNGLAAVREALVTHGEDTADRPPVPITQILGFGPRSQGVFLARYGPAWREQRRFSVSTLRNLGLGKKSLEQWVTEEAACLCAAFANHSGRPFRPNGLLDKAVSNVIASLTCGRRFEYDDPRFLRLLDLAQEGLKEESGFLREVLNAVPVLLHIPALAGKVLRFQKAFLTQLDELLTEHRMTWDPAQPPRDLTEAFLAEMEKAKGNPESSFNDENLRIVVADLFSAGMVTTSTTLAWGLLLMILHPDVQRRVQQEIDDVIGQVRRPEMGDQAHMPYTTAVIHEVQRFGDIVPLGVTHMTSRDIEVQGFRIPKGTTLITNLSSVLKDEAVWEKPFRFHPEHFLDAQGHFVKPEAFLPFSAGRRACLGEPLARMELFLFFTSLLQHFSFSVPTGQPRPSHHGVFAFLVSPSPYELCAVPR

A number with no mark means an inactive call. Records with an inconclusive call do not appear. Calls of active or inactive are those of the source. Unless noted, calls follow the shape of the dose curve; as a rule, active = well fitted curve in the direction sought with a large enough effect in the repeat runs; inconclusive = weak or mixed curves; inactive = no such curve, though single readings can be large; an effect the other way counts as inactive or inconclusive.
% is scaled to controls: 0 for no effect and ±100 for the full control effect.

Sequence of Progesterone receptor (Homo sapiens) (P06401 whole entry, looked up): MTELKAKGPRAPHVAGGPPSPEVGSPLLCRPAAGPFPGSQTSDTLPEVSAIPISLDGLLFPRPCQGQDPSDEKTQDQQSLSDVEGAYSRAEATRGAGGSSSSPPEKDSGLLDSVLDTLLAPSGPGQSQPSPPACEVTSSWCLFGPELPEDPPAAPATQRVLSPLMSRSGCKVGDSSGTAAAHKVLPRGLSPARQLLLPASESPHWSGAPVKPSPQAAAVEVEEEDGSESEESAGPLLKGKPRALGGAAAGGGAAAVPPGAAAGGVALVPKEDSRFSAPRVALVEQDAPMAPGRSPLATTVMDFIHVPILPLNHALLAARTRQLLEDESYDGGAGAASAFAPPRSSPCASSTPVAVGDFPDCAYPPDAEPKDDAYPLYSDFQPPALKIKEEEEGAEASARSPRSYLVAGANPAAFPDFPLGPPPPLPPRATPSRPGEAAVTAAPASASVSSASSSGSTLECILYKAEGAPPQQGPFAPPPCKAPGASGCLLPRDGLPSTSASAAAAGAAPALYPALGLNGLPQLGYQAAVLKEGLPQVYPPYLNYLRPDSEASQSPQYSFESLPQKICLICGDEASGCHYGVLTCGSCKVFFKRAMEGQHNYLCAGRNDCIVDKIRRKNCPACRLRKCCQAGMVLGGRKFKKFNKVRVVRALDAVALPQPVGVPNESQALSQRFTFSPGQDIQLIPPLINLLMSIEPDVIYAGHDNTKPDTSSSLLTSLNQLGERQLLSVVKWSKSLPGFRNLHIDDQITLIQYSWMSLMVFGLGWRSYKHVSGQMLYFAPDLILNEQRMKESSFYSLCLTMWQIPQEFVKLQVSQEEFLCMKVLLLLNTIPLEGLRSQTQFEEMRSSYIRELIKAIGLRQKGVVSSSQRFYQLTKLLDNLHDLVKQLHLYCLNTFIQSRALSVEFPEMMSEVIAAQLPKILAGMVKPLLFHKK
Sequence of Nuclear receptor subfamily 1 group I member 2 (Rattus norvegicus) (Q9R1A7 whole entry, looked up): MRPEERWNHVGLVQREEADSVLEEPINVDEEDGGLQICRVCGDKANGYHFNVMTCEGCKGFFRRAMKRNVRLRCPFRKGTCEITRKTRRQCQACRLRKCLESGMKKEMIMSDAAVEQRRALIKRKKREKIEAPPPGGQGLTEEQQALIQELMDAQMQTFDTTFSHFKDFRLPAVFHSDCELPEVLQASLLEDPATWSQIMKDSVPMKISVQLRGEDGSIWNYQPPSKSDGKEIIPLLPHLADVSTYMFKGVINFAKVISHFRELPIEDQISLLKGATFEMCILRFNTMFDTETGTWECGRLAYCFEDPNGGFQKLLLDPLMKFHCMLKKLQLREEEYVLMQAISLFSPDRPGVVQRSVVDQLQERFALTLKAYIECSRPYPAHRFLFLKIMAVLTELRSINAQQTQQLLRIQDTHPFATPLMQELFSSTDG

Regarding `CCCCC(CC)COC(=O)c1ccccc1O` (stereo unspecified), the Potency result in [1], in [2], in [3], in experiment [4], in [5] and in experiment [10] was “inactive” throughout. The Potency entry in experiment [11], in experiment [12], in experiment [14], in experiment [16], in [17] and in [18] was “inactive” throughout. For the same molecule, the molecule was called inactive in [6], in experiment [7], in experiment [8], in [9] and in experiment [13]. Also, in experiment [15], the max activation is -4.33%.
`CC1(C)CO[C@@H](CC(=O)O)CN1`: the Potency result in experiment [1], in [2], in experiment [3], in [4], in experiment [5] and in experiment [10] was “inactive” throughout. The Potency result in experiment [11], in experiment [12], in experiment [19], in experiment [14], in [16] and in [17] was “inactive” each time. For the same molecule, the Potency result in experiment [20] and in [18] was “inactive” in each case. The result in experiment [6], in experiment [7], in [8], in [9] and in experiment [13] was inactive. Moreover, the max activation in experiment [15] was -0.675%.
As to `O=C1CCCN1C1CCCCC1`, the Potency entry in experiment [1], in experiment [2], in experiment [3], in experiment [4], in [5] and in experiment [10] was “inactive” throughout. For the same molecule, the Potency entry in experiment [11], in experiment [19] and in experiment [14] was “inactive” each time. Also, the molecule was classed as inactive in [6], in [7], in [8], in experiment [9] and in experiment [13]. Also, the Potency in experiment [20] was 35.6 µM (active).
For `C=COCC1CCC(CO)CC1` (stereo unspecified), the Potency entry in experiment [1], in experiment [2], in experiment [3], in experiment [4], in experiment [5] and in [10] was “inactive” in each case. The Potency entry in [11], in experiment [12], in [19], in [14], in [20] and in [18] was “inactive” in each case. Besides, the outcome in experiment [6], in experiment [7], in experiment [8], in experiment [9] and in experiment [13] was inactive.
Regarding `CCn1ccnc1CC1COc2ccccc2O1` (stereo unspecified), the Potency result in experiment [1], in experiment [2], in experiment [3], in experiment [4], in experiment [5] and in experiment [10] was “inactive” in each case. Also, the Potency entry in experiment [11] and in experiment [12] was “inactive” throughout. In addition, the outcome in experiment [6], in experiment [7], in experiment [8] and in experiment [9] was inactive. Further, the Potency was 26.6 µM (active) in experiment [14], 0.776 µM (active) in experiment [20] and 4.9 µM (active) in experiment [18].
For the molecule `Cc1nc2c([nH]1)c(=O)n(C)c(=O)n2Cc1ccco1`, the Potency entry in experiment [1], in [2], in [3], in experiment [4], in experiment [5] and in [10] was “inactive” in each case. Moreover, the Potency entry in [11], in experiment [12], in [19], in experiment [14] and in experiment [18] was “inactive” each time. In addition, the molecule was classed as inactive in experiment [6], in experiment [7], in experiment [8] and in [9].
With `Cc1cc2c(cc1S(N)(=O)=O)S(=O)(=O)CCC2`, the Potency entry in experiment [1], in experiment [2], in experiment [3], in [4], in experiment [5] and in [10] was “inactive” each time. Also, the Potency entry in [11], in experiment [12], in experiment [19], in experiment [14], in experiment [16] and in experiment [17] was “inactive” in each case. For the same molecule, the Potency entry in [20] and in experiment [18] was “inactive” each time. Besides, the call in experiment [6], in experiment [7], in [8] and in experiment [9] was inactive. The max activation in experiment [15] is -2.16%.
On to `CC(C)(C)c1nnc(NS(=O)(=O)c2ccccc2)s1`, for which the Potency result in experiment [1], in [2], in experiment [3], in experiment [4], in experiment [5] and in [10] was “inactive” each time. Further, the Potency entry in [11], in experiment [12], in [19], in [20] and in experiment [18] was “inactive” in each case. Moreover, the molecule was called inactive in experiment [6], in experiment [7], in experiment [8], in [9] and in experiment [13]. Further, the Potency in [14] is 11.9 µM (active).
